# PubChem BioAssay (NCATS)
# Inconclusive results are not listed. The source made the active and inactive calls. Unless noted, the call rests on the fitted dose curve; in most records, active means well fitted curve in the direction sought with a large enough effect; inconclusive means small, poorly fitted or top-dose-only effect, or another doubt; inactive means no such curve, though single readings can be large; an effect the other way counts as inactive or inconclusive.
# Columns and labels:
# [1] = molecular target: Lysosomal acid glucosylceramidase (Homo sapiens) (UniProt P04062); experiment: Glucocerebrosidase-p2 (AID 348; in the data active means potency below about 10 µM; further: potency means the concentration at half of the fitted maximal effect); conditions: purified GBA, blue fluorogenic substrate, 40 min
# Chain of Lysosomal acid glucosylceramidase (Homo sapiens) (P04062 whole entry, looked up): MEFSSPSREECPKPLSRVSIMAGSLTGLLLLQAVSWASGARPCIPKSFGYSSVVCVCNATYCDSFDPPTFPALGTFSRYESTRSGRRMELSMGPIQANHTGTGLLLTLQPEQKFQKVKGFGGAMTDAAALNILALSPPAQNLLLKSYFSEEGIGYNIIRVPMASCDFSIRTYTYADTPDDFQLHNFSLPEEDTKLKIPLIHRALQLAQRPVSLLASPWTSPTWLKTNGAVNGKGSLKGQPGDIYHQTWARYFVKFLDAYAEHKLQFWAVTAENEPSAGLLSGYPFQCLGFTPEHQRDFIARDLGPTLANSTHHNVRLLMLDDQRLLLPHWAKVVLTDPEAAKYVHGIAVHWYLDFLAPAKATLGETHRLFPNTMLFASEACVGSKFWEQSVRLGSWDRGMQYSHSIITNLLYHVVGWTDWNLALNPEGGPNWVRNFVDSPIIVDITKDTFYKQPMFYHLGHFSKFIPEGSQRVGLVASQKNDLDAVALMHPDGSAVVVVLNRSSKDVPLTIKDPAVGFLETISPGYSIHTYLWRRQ
# Summary of the method: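 Normal human glucocerebrosidase (0.2 nM) with blue fluorogenic substrate (80 uM final) in citrate/phosphate pH 5.9 with 10mM sodium taurocholate, 0.01% tween-20; 40 min RT, NaOH/glycine stop; fluorescence Ex 365/Em 440; AC50 from a titration from 0.6 nM upwards.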
# [2] = AP1 Signaling Pathway (AID 357; active means well fitted curve in either direction with a large enough effect, not every such curve was filed as active;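 further: ME-180 reporter cells stimulated with EGF at its EC50 level; on the % scale 0 is the no-effect control and ±100 the full control effect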); conditions: ME-180 AP-1-bla reporter, EGF-induced, beta-lactamase ratio, 5 h; at 7.69 µM (top of the series) unless noted
# Summary of the method: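 Read-out was the 460nm/530nm emission ratio (excitation 405nm) after CCF4 loading for 2.5 hours at room temperature. Cells carried an AP-1-driven beta-lactamase reporter, were stimulated with EC50 EGF plus compound for 5 hours, and AC50 values came from titrations.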
# [3] = molecular target: Cytochrome P450 1A2 (Homo sapiens) (UniProt P05177); experiment: p450-cyp1a2 (AID 410; calls by dose curve; further: potency means the concentration at half of the fitted maximal effect); conditions: recombinant CYP1A2, luciferin-ME demethylation, luminescence; series mostly up to 57 µM
# Chain of Cytochrome P450 1A2 (Homo sapiens) (P05177 whole entry, looked up): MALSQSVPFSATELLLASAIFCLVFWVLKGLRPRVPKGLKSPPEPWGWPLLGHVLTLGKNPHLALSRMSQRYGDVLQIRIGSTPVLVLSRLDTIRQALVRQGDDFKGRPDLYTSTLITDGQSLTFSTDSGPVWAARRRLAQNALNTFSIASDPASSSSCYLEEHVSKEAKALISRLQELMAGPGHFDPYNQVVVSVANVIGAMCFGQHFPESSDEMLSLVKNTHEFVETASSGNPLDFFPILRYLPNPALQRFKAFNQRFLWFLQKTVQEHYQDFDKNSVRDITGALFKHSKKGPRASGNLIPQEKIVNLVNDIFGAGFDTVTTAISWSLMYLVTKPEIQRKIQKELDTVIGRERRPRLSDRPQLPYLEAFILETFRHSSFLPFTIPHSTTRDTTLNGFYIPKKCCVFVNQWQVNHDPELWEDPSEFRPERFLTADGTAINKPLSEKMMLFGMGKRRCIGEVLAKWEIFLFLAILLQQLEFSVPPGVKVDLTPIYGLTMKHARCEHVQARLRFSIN
# Summary of the method: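 O-Demethylation of luciferin 6' methyl ether by human CYP1A2 is monitored as luciferase luminescence. Substrate sits at Km (100uM); enzyme is 20nM. Values are scaled to 57 uM furafylline as maximal inhibition.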
# [4] = NFAT Signaling Pathway (AID 444; active means well fitted curve in either direction with a large enough effect, not every such curve was filed as active;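 further: carbachol stimulus at about its EC50 of 1 µM final; on the % scale 0 is the no-effect control and ±100 the full control effect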); conditions: Jurkat NFAT-bla M1, carbachol, beta-lactamase ratio, 5 h; at 7.69 µM (top of the series) unless noted
# Summary of the method: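 Read-out: CCF4 FRET ratio (460 nm/530 nm) after 1 h RT dye loading, used for %activity and AC50 from titration series. Cells: Jurkat NFAT-β-lactamase/M1 line, treated with compound plus 1 uM carbachol for 5 h, 37 °C.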
# [5] = Stat Signaling Pathway (AID 446; active means well fitted curve in either direction with a large enough effect, not every such curve was filed as active;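 further: ME-180 cervical cancer cells given 40 pM IL-6 alongside compound; SIE-controlled beta-lactamase reporter measured as 460/530 nm FRET emission ratio; on the % scale 0 is the no-effect control and ±100 the full control effect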); conditions: ME-180 (cervical carcinoma) SIE beta-lactamase reporter, IL-6 stimulated, 5 h; at 7.69 µM (top of the series) unless noted
# Summary of the method: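 Overnight-plated ME-180 cells bearing a STAT Inducible Element beta-lactamase reporter; 5 h co-exposure to compound and 40 pM IL-6; values normalized to 300 pM IL-6 and 125 nM JAK inhibitor controls.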
# [6] = molecular target: Glucocorticoid receptor (Homo sapiens) (UniProt P04150); experiment: GR-GFP Redistribution (AID 450;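 active means compounds whose dose series gives a full or clear partial fitted curve of increased nuclear translocation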; further: potency means the concentration at half of the fitted maximal effect); conditions: U2OS GR-GFP nuclear translocation, laser cytometry, 2 h
# Chain of Glucocorticoid receptor (Homo sapiens) (P04150 whole entry, looked up, the tested form may be a part): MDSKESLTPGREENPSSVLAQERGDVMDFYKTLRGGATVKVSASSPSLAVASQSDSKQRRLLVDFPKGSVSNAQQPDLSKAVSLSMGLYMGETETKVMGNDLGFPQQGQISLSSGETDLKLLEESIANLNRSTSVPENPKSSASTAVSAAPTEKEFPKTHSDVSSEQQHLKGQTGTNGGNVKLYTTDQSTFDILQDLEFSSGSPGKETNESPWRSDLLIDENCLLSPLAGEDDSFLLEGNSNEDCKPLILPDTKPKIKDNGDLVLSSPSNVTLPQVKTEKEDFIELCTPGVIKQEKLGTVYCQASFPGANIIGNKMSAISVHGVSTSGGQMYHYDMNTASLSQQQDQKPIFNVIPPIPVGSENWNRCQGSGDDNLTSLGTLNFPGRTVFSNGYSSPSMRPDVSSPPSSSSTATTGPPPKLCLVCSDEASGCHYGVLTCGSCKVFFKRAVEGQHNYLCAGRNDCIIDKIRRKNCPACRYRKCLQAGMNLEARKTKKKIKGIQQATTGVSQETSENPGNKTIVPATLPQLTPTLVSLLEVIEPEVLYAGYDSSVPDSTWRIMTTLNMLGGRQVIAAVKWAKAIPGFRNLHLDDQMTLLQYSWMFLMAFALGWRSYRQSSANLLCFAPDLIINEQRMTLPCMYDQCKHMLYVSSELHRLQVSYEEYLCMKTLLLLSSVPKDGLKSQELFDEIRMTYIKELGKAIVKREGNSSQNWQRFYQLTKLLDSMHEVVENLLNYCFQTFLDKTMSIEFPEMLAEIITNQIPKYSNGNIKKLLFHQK
# [7] = molecular target: Glucocorticoid receptor (Homo sapiens) (UniProt P04150); experiment: GR-EFC Redistribution (AID 451; calls by dose curve; further: potency means the concentration at half of the fitted maximal effect); conditions: CHO-K1 GR-EFC translocation, beta-gal luminescence, 2 h
# Summary of the method: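 Translocation of GR-ED fusion to nuclear EA restores b-gal, read by luminescence after 1 h room-temperature detection. Engineered CHO-K1 biosensor cells, 1,000/well, exposed 2 h at 37 C to titrations up to 46 uM final.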
# [8] = molecular target: Mitogen-activated protein kinase 10 (Mus musculus) (UniProt Q61831); experiment: JNK3 AlphaScreen Assay (AID 530; active means well fitted curve in either direction with a large enough effect, not every such curve was filed as active;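 further: kinase came from lysate of stimulated human HepG2 cells; signal reports phosphorylation of biotinylated GST-cJun 1-79 at Ser73 with 10 µM ATP; on the % scale 0 is the no-effect control and ±100 the full control effect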); conditions: JNK3 lysate, c-Jun phosphorylation; series mostly up to 57.1 µM
# Summary of the method: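 qHTS titrations with 15 min compound pre-incubation before adding ATP (10 uM final). Read-out: AlphaScreen of Ser73-phosphorylated biotin-GST-cJun using HepG2 lysate JNK3 activated by IL-1β and TNFα.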
# [9] = molecular target: Cytochrome P450 3A4 (Homo sapiens) (UniProt P08684); experiment: qHTS Assay for Inhibitors and Substrates of Cytochrome P450 3A4 (AID 884); conditions: recombinant CYP3A4, Luciferin-PPXE luminescence; series mostly up to 57.1 µM; further: potency means the concentration at half of the fitted maximal effect; nearly all actives have a fitted effect of over 50% in size
# Chain of Cytochrome P450 3A4 (Homo sapiens) (P08684 whole entry, looked up): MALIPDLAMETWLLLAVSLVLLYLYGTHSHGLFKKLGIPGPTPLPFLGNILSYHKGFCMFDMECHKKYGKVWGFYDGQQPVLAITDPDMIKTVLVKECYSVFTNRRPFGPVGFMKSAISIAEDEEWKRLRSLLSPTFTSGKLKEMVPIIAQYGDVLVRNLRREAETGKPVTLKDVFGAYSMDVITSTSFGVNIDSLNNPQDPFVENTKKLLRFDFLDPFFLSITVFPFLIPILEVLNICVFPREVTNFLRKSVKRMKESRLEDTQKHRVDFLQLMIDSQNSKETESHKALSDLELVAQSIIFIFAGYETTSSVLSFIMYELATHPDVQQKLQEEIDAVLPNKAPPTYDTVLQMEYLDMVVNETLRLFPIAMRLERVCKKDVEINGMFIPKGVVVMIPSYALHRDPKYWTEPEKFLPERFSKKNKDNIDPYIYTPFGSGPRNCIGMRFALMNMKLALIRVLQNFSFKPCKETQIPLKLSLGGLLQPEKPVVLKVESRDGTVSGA
# Summary of the method: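 Luminescent readout of luciferin produced by CYP3A4 (20 nM) dealkylation of Luciferin-PPXE, 25 uM (its KM). NADPH-driven reaction ran 60 min at RT after 10 min compound preincubation; data scaled to 57 uM ketoconazole as 100% inhibition.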
# [10] = molecular target: Cytochrome P450 3A4 (Homo sapiens) (UniProt P08684); experiment: qHTS Assay for Activators of Cytochrome P450 3A4 (AID 885); conditions: recombinant CYP3A4, Luciferin-PPXE luminescence, 60 min; series mostly up to 57.1 µM; further: nearly all actives have a fitted effect of over 65% in size
# Summary of the method: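 Using 20nM recombinant human CYP3A4 in potassium phosphate (200mM), substrate Luciferin-PPXE at 25uM, luminescent luciferin detection followed a 60-min RT NADPH reaction; data scaled to 57 uM ketoconazole.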
# [11] = Confirmation and Secondary Assay for Modulators of Hemoglobin Beta Chain Splicing at IVS2 654 locus (AID 910); conditions: HeLa EGFP-654 splicing reporter, GFP fluorescence, 48 h; series mostly up to 38.3 µM;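 further: HeLa cells stably carrying EGFP split by mutant beta-globin IVS2-654 intron; per-well total GFP intensity by laser scanning cytometry after 2-day treatment; % of control where 0% means no effect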
# Summary of the method: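 Readout: per-well total peak green fluorescence (488 nm ex, 500–520 nm em) from objects 5–250 µm, reflecting correct splicing of an EGFP-654 reporter. Compounds were applied for 2 days at 37 °C to overnight-plated HeLa EGFP-654 cells; controls were DMSO and 500 nM IVS2-654 PNA.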
# [12] = Confirmation and Secondary Assay for Modulators of Hemoglobin Beta Chain Splicing at IVS2 705 locus (AID 930); conditions: HeLa EGFP-705 splicing reporter, GFP fluorescence, 48 h; series mostly up to 38.3 µM;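 further: HeLa cells stably expressing the EGFP-705 splicing reporter; GFP fluorescence per well restored by corrected splicing of the IVS2-705 intron in EGFP; % of control where 0% means no effect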
# Summary of the method: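 Per-well GFP, captured at 1 x 8 µm resolution with 488 nm excitation, served as the read-out for HeLa EGFP-705 cells incubated 2 days with test compound versus DMSO.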
# [13] = qHTS Assay for Lipid Storage Modulators (AID 1519; calls by dose curve); conditions: Drosophila S3 cells, BODIPY lipid droplet/cell ratio, laser cytometry, cells loaded with oleic acid; for activity change, negative = inhibition: at 57.5 µM (top of the series)
# Summary of the method: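 Cells seeded at 5,000 per well were treated with compounds over a concentration series and loaded with oleic acid (400 uM, as added). Lipid droplet fluorescence (488 nm excitation, 500-530 nm channel) was read by laser-scanning cytometry and normalized to 20 uM Triacsin C.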
# [14] = molecular target: Ubiquitin carboxyl-terminal hydrolase 1 (Homo sapiens) (UniProt O94782); experiment: Inhibitors of USP1/UAF1: Pilot qHTS (AID 504865); conditions: purified USP1/UAF1, Ub-rhodamine cleavage fluorescence; series mostly up to 54.9 µM; further: nearly all actives have a fitted effect of over 35% in size; further: potency means the concentration at half of the fitted maximal effect
# Chain of Ubiquitin carboxyl-terminal hydrolase 1 (Homo sapiens) (O94782 whole entry, looked up): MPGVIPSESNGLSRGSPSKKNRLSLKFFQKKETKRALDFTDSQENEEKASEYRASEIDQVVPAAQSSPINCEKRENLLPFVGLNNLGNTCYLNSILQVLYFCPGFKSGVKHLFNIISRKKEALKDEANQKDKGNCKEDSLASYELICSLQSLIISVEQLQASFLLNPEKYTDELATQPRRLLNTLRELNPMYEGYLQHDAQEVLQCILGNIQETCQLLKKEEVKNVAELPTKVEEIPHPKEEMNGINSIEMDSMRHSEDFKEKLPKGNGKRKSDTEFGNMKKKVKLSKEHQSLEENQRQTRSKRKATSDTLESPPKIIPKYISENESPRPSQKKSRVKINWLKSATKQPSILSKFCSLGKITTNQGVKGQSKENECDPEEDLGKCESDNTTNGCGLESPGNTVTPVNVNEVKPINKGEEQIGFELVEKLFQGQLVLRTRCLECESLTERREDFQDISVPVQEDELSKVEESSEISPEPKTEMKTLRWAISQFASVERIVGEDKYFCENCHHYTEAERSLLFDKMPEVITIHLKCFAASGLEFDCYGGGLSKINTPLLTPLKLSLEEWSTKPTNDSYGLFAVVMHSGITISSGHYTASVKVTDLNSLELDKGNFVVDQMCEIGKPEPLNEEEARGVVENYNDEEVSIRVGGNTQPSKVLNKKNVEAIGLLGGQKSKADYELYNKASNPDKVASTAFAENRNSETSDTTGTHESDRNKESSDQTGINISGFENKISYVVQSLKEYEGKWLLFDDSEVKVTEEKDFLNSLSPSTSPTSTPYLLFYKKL
# Summary of the method: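 In 50mM HEPES pH 7.8 containing 0.5mM EDTA, 1mM TCEP, 0.1 mg/ml BSA and 0.01% Tween-20, 1nM USP1/UAF1 is exposed to compound for 15 min, then Ub-Rho (150nM final) is added and fluorescence is read over time.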
# [15] = Primary qHTS for small molecule stabilizers of the endoplasmic reticulum resident proteome: Secreted ER Calcium Modulated Protein (SERCaMP) assay (AID 1508630); conditions: SH-SY5Y GLuc-SERCaMP (Gaussia luciferase released on ER calcium loss) secretion, thapsigargin, luminescence; series mostly up to 38.4 µM; further: on the % scale 0 is the no-effect control and ±100 the full control effect
# Summary of the method: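 The SH-SY5Y reporter protocol was run at 3 concentrations up to 38.3 uM (primary) or 11 concentrations (follow-up): 16 h compound, 100 nM thapsigargin for 4 h, then extracellular luciferase luminescence.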
# [16] = molecular target: 3',5'-cyclic-AMP phosphodiesterase 4B (Homo sapiens) (UniProt Q07343); experiment: qHTS Assay for Inhibitors of PDE-IV (AID 607; active means well fitted activation curve with a large enough effect in the main read-out, with a control signal flat, not every such curve was filed as active; further: % of control where 0% means no effect); conditions: HEK293 ACTOne CNG channel cells, membrane potential fluorescence; series mostly up to 22.9 µM
# Chain of 3',5'-cyclic-AMP phosphodiesterase 4B (Homo sapiens) (Q07343 whole entry, looked up): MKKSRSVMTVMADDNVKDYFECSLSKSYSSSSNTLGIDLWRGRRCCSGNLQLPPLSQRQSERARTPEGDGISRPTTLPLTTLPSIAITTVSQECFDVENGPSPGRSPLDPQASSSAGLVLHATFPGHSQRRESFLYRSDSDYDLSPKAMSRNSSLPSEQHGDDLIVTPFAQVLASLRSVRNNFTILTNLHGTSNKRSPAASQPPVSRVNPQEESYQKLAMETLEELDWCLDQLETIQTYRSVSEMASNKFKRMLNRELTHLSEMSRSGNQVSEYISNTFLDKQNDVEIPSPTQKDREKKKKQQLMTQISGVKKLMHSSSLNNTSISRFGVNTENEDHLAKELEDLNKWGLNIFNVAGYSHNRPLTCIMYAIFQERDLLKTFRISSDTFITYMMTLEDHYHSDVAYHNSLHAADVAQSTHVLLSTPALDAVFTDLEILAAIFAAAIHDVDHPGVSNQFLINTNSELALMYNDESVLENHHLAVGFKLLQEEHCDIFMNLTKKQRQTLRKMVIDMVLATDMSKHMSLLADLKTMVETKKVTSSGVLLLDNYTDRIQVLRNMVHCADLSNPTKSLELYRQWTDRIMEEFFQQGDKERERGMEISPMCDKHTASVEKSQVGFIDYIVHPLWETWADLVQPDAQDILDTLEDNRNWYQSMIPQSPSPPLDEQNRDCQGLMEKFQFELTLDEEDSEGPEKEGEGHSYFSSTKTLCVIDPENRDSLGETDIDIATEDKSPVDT
# Summary of the method: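 Live HEK293 cells with a modified cyclic nucleotide-gated (CNG) channel report intracellular cAMP via membrane-potential dye fluorescence (ex 535/em 590 nm). Endogenous PDE-IV was targeted. Compounds were tested at up to 22.9 uM final; RO 20-1724 100 uM served as control.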
# [17] = measured here: cell count channel max response
# [18] = measured here: lipid channel max response
SMILES,Potency [1],"activity change, negative = inhibition [2]",Potency [3],"activity change, negative = inhibition [4]","activity, negative = inhibition [5]",Potency [6],Potency [7],outcome [8],Potency [9],Potency [10],outcome [11],outcome [12],"activity change, negative = inhibition [13]","max response [13, 17] [%]","max response [13, 18] [%]",Potency [14],Potency [15],Potency [16]
c1cncc(CNc2nc(-c3ccoc3)nc3ccccc23)c1,> 11.4 µM (inactive),1.41% (inactive),0.398 µM (active),-9.01% (inactive),-4.87% (inactive),> 46 µM (inactive),> 46 µM (inactive),inactive,7.94 µM (active),inactive,inactive,inactive,12.2% (inactive),2.22,16.5,44.7 µM (active),inactive,–
CNc1ccnc(-c2ccccc2CN(C)C)n1,> 11.4 µM (inactive),-3.79% (inactive),12.6 µM (active),-12.6% (inactive),-6.7% (inactive),> 46 µM (inactive),> 46 µM (inactive),inactive,–,–,inactive,inactive,2.03% (inactive),-5.53,2.14,inactive,inactive,inactive
Cc1cnc(CNc2ccnc(-c3ccccc3Cl)n2)cn1,> 11.4 µM (inactive),-1.45% (inactive),12.6 µM (active),-3.33% (inactive),7.09% (inactive),> 46 µM (inactive),> 46 µM (inactive),inactive,–,inactive,inactive,inactive,7.03% (inactive),7.84,16.2,inactive,inactive,inactive
